What was measured:
Experiment in all cases: log2 ratio of Biotin-Ahx-Ub-VS probe labelling (fragment/DMSO); higher = less target engagement (more negative = stronger competition), active = hit call of the paper (q ≤ 0.05, log2 ratio ≤ -1)
Conditions in all cases: compound concentration: 200 uM; treatment time: 3 h
[1] = compound: CC(C)CN(C1CC1)C(=O)CCl
Method in brief: (§1)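 Labelled DUBs from HEK293T lysate were NeutrAvidin-enriched, digested with LysC and trypsin, and run by diaPASEF LC-MS/MS. Before that, each 495 µg sample in Tris/CHAPS/IGEPAL buffer with protease inhibitors was treated in triplicate with fragment at 200 µM or vehicle for 3 h, then with Biotin-Ahx-Ub-VS at 0.5 µM final for 1 h. Values are average log2 ratios of fragment over vehicle by unpaired t-test, based on global-median-normalised Spectronaut label-free quantities from proteins with ≥2 unique peptides.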

[2] = compound: CC(NC(=O)CCl)c1cccs1
Method in brief: as §1

[3] = compound: CC1CCCCC1NC(=O)CCl
Method in brief: as §1

[4] = compound: CC1CCCCN1C(=O)CCl
Method in brief: as §1

[5] = compound: CC1CN(CC(C)O1)C(=O)CCl
Method in brief: as §1

[6] = compound: CN(C1CCCCC1)C(=O)CCl
Method in brief: as §1

[7] = compound: Cc1cc(NC(=O)CCl)no1
Method in brief: as §1

[8] = compound: Cc1cccc(NC(=O)CCl)c1
Method in brief: as §1

[9] = compound: Cc1nc(NC(=O)CCl)sc1C
Method in brief: as §1

[10] = compound: Cc1nnc(NC(=O)CCl)s1
Method in brief: as §1

[11] = compound: Cl.Cc1ncsc1CNC(=O)CCl
Method in brief: as §1

[12] = compound: ClCC(=O)N1CCCCCCC1
Method in brief: as §1

[13] = compound: ClCC(=O)NC1(CCCC1)C#N
Method in brief: as §1

[14] = compound: ClCC(=O)NCC1CCC1
Method in brief: as §1

[15] = compound: ClCC(=O)NCC1CCCO1
Method in brief: as §1

[16] = compound: ClCC(=O)NCc1ccco1
Method in brief: as §1

[17] = compound: ClCC(=O)Nc1cccc(Cl)c1
Method in brief: as §1

[18] = compound: ClCC(=O)NC(C1CC1)C1CC1
Method in brief: as §1

Measured: log2 ratio of Biotin-Ahx-Ub-VS probe labelling

USP15 (UniProt Q9Y4E8)
Chain of UniProt Q9Y4E8 (Q9Y4E8 whole entry): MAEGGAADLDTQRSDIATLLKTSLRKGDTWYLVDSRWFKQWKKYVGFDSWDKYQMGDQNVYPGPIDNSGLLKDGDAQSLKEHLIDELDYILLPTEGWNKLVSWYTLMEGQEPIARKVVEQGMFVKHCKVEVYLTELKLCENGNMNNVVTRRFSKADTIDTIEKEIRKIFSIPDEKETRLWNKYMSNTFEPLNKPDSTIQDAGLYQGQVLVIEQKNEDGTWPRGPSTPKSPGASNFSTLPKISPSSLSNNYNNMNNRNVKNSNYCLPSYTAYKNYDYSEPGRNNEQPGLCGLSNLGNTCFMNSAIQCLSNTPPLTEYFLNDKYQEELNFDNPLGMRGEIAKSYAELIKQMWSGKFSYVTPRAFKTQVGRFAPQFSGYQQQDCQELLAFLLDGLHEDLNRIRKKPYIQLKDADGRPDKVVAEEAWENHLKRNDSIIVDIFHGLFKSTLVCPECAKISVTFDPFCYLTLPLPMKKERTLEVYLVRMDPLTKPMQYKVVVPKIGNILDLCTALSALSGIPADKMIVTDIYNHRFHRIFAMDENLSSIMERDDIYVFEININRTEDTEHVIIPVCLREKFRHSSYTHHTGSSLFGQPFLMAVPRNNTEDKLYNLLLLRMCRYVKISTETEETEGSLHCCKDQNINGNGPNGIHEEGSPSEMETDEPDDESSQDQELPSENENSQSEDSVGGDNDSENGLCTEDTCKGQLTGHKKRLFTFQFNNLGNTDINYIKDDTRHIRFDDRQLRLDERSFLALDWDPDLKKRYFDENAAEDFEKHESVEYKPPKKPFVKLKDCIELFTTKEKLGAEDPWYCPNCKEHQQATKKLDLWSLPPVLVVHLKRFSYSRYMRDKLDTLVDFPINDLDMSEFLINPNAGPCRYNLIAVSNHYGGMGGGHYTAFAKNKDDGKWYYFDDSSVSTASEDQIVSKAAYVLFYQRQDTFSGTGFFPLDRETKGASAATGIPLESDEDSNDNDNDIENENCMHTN
inactive: [1] -0.00677 | [2] 0.017 | [3] -0.0215 | [4] -0.269 | [5] -0.339 | [6] -0.338 | [7] -0.104 | [8] -0.325 | [9] -0.245 | [10] -0.374 | [11] -0.116 | [12] -0.163 | [13] -0.364 | [14] -0.255 | [15] 0.0921 | [16] -0.327 | [17] -0.77

ATXN3 (UniProt P54252)
Chain of UniProt P54252 (P54252 whole entry): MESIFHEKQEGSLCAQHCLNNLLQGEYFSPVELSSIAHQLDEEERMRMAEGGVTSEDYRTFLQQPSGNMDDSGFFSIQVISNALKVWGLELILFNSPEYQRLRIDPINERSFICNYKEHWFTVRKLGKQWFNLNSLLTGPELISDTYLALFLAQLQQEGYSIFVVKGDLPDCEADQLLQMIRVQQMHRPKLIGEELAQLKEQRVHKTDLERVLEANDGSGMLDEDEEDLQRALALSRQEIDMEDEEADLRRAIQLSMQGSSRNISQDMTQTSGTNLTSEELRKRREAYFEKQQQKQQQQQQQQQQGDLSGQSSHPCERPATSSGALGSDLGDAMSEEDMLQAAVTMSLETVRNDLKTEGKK
inactive: [1] -0.0377 | [2] 0.0273 | [3] -0.0841 | [4] -0.487 | [5] -0.327 | [6] -0.303 | [7] -0.0822 | [8] -0.171 | [9] -0.116 | [10] -0.268 | [11] -0.254 | [12] -0.156 | [18] 0.0786 | [13] -0.305 | [14] -0.206 | [15] -0.0451 | [16] -0.0869
active: [17] -1.02

USP25 (UniProt Q9UHP3)
active: [17] -1.21
inactive: [1] -0.0734 | [2] -0.0952 | [3] -0.722 | [4] -0.62 | [5] -0.368 | [6] 0.0415 | [7] -0.392 | [8] -0.444 | [9] -0.307 | [10] -0.446 | [11] -0.133 | [12] -0.102 | [13] -0.276 | [14] -0.149 | [15] 0.0208 | [16] -0.419

USP19 (UniProt O94966)
inactive: [1] 0.00416 | [2] -0.0254 | [3] -0.108 | [4] -0.341 | [5] -0.267 | [6] -0.381 | [7] -0.558 | [8] -0.285 | [9] -0.171 | [10] -0.607 | [11] 0.00124 | [12] -0.175 | [13] -0.0817 | [14] 0.0408 | [15] 0.0949 | [16] -0.207 | [17] -0.681

USP39 (UniProt Q53GS9)
inactive: [1] -0.169 | [2] -0.144 | [3] -0.231 | [4] -0.11 | [5] -0.122 | [6] 0.248 | [7] -0.329 | [8] -0.224 | [9] 0.121 | [10] -0.07 | [11] 0.28 | [12] 0.0652 | [13] -0.079 | [14] -0.0869 | [15] -0.101 | [16] -0.0526 | [17] 0.19

FAM105A (UniProt Q9NUU6)
inactive: [1] 0.277 | [2] 0.257 | [3] 0.116 | [4] 0.0605 | [5] 0.177 | [6] 0.232 | [7] -0.696 | [8] 0.176 | [9] 0.144 | [10] 0.133 | [11] -0.00706 | [12] -0.0484 | [13] 0.105 | [14] 0.185 | [15] -0.0373 | [16] 0.0935 | [17] 0.0436

EIF3H (UniProt O15372)
Chain of UniProt O15372 (O15372 whole entry): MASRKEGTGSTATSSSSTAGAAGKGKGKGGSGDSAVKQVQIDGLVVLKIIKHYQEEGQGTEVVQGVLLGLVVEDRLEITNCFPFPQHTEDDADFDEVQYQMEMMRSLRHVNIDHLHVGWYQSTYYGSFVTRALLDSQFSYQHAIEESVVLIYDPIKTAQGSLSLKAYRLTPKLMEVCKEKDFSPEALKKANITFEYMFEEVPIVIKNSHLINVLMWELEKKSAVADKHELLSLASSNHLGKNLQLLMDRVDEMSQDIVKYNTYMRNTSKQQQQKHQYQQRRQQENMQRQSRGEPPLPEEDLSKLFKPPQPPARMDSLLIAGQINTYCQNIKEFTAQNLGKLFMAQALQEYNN
inactive: [1] -0.185 | [2] 0.239 | [3] -0.385 | [4] -0.0794 | [5] -0.144 | [6] 0.0605 | [7] 0.0219 | [8] 0.0847 | [9] 0.0871 | [10] 0.0591 | [11] 0.337 | [12] 0.342 | [13] -0.198 | [14] -0.00227 | [15] 0.038 | [16] 0.206 | [17] 0.176

USP46 (UniProt P62068)
Chain of UniProt P62068 (P62068 whole entry): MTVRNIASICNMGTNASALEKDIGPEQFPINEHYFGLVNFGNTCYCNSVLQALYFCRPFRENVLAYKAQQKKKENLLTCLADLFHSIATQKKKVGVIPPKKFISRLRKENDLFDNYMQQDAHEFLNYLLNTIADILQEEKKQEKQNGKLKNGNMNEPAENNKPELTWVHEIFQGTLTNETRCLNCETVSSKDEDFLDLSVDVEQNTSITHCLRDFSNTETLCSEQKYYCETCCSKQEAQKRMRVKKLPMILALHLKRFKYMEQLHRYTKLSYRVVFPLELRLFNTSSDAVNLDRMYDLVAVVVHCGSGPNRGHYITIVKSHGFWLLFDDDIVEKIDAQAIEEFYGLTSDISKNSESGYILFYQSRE
inactive: [1] -0.0299 | [2] -0.0303 | [3] 0.206 | [4] -0.116 | [5] -0.0331 | [6] -0.248 | [7] -0.103 | [8] -0.0865 | [9] -0.0696 | [10] -0.323 | [11] 0.0828 | [12] -0.198 | [13] 0.0653 | [14] 0.0564 | [15] 0.118 | [16] 0.0832 | [17] -0.509

UniProt Q9P2H5
inactive: [1] -0.166 | [2] -0.204 | [3] 0.0516 | [4] -0.0828 | [5] -0.259 | [6] -0.335 | [7] 0.0945 | [8] -0.217 | [9] -0.0782 | [10] -0.183 | [11] -0.0813 | [12] -0.0714 | [13] -0.237 | [14] -0.322 | [15] -0.138 | [16] -0.105 | [17] -0.631

USP14 (UniProt P54578)
inactive: [1] -0.0633 | [2] 0.0378 | [3] -0.306 | [4] -0.639 | [5] -0.518 | [6] -0.00359 | [7] -0.188 | [8] -0.184 | [9] 0.051 | [10] -0.437 | [11] -0.178 | [12] -0.0389 | [13] -0.0892 | [14] 0.0427 | [15] 0.00941 | [16] -0.0561 | [17] -0.675

USP4 (UniProt Q13107)
inactive: [1] 0.153 | [2] 0.162 | [3] -0.162 | [4] -0.204 | [5] -0.321 | [6] -0.349 | [7] -0.155 | [8] -0.256 | [9] 0.0368 | [10] -0.309 | [11] -0.0374 | [12] -0.0039 | [13] -0.169 | [14] 0.0544 | [15] 0.132 | [16] -0.0646 | [17] -0.558

USP54 (UniProt Q70EL1)
inactive: [1] 0.0698 | [2] 0.582 | [3] 0.646 | [4] 0.245 | [5] 0.658 | [6] 0.179 | [7] 0.204 | [8] 0.439 | [9] 0.226 | [10] 0.528 | [11] 0.34 | [12] -0.205 | [13] 0.194 | [14] 0.336 | [15] 0.0874 | [16] 0.439 | [17] 0.681

PRPF8 (UniProt Q6P2Q9)
inactive: [1] 0.0577 | [2] -0.0808 | [3] -0.0383 | [4] -0.109 | [5] -0.0419 | [6] -0.249 | [7] 0.147 | [8] 0.15 | [9] 0.137 | [10] 0.0499 | [11] -0.0129 | [12] 0.139 | [13] -0.152 | [14] -0.103 | [15] 0.164 | [16] -0.228 | [17] 0.0652

USP42 (UniProt Q9H9J4)
inactive: [1] 0.361 | [2] -0.342 | [3] -0.295 | [4] -0.305 | [5] -0.42 | [6] -0.0896 | [7] 0.113 | [8] 0.381 | [9] 0.125 | [10] 0.374 | [11] 0.49 | [12] 0.0331 | [13] -0.72 | [14] -0.299 | [15] -0.0821 | [16] -0.125 | [17] 0.584

ALG13 (UniProt Q9NP73)
inactive: [1] 0.0397 | [2] -0.0404 | [3] -1.07 | [4] 0.242 | [5] 0.125 | [6] -0.757 | [7] -0.0979 | [8] 0.249 | [9] 0.182 | [10] -0.152 | [11] -0.305 | [12] -0.0228 | [13] 0.017 | [14] 0.00528 | [15] 0.149 | [16] -0.6 | [17] 0.292

OTUD4 (UniProt Q01804)
inactive: [1] 0.0776 | [2] -0.761 | [3] -0.763 | [4] -0.46 | [5] -0.413 | [6] -0.109 | [7] 0.0839 | [8] -0.0534 | [9] -0.136 | [10] 0.02 | [11] -0.0939 | [12] -0.131 | [14] -0.397 | [15] 0.0366 | [16] -0.354 | [17] -0.972
active: [13] -2.71

UniProt O00507
Chain of UniProt O00507 (O00507 whole entry): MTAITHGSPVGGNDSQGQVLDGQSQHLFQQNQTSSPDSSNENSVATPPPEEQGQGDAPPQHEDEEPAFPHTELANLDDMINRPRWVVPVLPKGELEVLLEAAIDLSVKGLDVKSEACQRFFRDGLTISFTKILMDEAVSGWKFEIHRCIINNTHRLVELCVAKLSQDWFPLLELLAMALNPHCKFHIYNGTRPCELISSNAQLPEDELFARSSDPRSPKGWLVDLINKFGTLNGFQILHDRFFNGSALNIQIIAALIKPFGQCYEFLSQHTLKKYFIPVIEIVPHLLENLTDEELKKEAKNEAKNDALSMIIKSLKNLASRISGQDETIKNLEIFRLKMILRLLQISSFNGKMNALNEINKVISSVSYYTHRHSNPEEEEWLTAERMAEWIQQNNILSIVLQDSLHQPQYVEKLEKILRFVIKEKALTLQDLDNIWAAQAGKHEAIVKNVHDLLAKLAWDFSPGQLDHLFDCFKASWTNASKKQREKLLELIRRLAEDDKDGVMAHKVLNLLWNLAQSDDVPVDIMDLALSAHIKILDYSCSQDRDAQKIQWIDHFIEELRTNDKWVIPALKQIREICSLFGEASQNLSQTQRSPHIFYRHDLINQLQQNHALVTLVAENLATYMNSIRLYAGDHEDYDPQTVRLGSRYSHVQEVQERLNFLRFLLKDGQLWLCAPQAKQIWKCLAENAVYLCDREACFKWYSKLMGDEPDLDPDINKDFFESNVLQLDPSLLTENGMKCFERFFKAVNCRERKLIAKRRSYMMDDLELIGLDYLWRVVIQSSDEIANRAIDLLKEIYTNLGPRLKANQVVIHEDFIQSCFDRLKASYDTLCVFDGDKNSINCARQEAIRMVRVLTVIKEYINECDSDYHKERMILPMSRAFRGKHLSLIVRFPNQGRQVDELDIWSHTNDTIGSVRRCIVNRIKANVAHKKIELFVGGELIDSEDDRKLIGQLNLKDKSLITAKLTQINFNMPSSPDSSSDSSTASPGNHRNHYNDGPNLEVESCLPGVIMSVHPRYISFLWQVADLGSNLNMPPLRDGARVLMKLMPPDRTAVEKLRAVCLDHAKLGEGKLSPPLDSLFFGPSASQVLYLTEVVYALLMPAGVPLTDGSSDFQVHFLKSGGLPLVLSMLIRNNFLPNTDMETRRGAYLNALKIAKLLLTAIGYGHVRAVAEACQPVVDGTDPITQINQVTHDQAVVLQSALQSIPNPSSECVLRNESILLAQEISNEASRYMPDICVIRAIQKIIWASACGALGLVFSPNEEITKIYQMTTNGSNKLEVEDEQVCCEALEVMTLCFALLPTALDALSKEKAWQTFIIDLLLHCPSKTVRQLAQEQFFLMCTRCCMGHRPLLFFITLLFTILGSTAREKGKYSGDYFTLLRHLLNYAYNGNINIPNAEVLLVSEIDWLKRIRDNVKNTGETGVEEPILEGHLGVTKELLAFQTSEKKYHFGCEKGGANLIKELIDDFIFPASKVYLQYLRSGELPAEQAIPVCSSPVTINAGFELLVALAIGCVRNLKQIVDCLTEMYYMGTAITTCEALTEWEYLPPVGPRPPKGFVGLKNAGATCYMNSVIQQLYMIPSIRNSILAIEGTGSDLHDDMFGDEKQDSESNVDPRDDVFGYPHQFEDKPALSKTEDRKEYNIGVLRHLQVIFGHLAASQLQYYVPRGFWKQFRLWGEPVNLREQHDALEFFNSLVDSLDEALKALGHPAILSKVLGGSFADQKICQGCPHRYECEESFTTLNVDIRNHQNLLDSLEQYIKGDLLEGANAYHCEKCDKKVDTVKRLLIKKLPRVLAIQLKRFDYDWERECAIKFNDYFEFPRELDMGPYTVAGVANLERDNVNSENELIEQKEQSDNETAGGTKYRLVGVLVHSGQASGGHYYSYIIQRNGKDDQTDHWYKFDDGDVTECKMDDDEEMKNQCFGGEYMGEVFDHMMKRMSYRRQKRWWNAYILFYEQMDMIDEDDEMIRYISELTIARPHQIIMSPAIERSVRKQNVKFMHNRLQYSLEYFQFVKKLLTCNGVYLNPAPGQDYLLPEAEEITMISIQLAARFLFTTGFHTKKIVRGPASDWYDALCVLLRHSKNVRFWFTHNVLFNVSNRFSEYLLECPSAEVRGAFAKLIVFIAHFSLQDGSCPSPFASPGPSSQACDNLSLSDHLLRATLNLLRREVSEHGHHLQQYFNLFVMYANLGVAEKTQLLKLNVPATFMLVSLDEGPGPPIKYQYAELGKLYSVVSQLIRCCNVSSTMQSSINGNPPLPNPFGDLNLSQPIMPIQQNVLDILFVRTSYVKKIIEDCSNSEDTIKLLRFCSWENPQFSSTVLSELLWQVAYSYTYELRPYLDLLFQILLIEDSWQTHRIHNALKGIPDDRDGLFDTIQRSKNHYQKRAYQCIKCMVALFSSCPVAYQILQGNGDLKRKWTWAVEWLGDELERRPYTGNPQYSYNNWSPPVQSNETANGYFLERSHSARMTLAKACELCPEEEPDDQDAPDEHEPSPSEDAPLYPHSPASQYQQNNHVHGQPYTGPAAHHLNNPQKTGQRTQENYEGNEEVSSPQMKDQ
inactive: [1] 0.374 | [2] 0.0497 | [3] -0.0879 | [4] -0.429 | [5] -0.148 | [6] 0.12 | [7] 0.023 | [8] 0.0709 | [9] 0.409 | [10] -0.563 | [11] -0.51 | [12] 0.333 | [13] 0.0321 | [14] 0.0835 | [15] 0.383 | [16] -0.338 | [17] -0.568

OTUD6B (UniProt Q8N6M0)
Chain of UniProt Q8N6M0 (Q8N6M0 whole entry): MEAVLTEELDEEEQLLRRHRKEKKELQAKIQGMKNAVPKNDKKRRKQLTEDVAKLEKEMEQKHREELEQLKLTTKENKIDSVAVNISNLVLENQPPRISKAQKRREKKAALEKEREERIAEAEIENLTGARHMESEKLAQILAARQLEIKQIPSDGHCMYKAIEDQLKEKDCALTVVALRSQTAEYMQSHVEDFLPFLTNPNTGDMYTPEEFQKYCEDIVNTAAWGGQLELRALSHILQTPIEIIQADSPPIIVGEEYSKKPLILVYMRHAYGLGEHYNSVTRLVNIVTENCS
inactive: [1] 0.0114 | [2] -0.285 | [3] 0.0184 | [4] -0.269 | [5] -0.538 | [6] -0.0327 | [7] -0.167 | [8] -0.274 | [9] -0.338 | [10] -0.283 | [11] -0.0694 | [12] -0.286 | [13] -0.29 | [14] -0.356 | [15] 0.00691 | [16] -0.225
active: [17] -1.19
